Test in all cases: NCI-60 one-dose screen, 48 h (100 = growth as untreated, 0 = no growth, -100 = all killed)
Settings in all cases: 10 µM unless noted

Assay [1] deals with DU-145 prostate.
The subject of assay [2] is K-562 leukemia.
For assay [3], the system named is MALME-3M melanoma.
The test system of assay [4] is MDA-MB-231 breast.
The subject of assay [5] is RXF 393 renal.
The test system of assay [6] is SF-268 CNS.
Assay [7] deals with SF-295 CNS.
The subject of assay [8] is SF-539 CNS.
The subject of assay [9] is UACC-257 melanoma.
The test system of assay [10] is M14 melanoma.
In assay [11] the test system is HCT-15 colon.
For assay [12], the system named is HT29 colon.
Assay [13] relates to SNB-75 CNS.
In assay [14] the test system is SNB-19 CNS.
The test system of assay [15] is U251 CNS.
The test system of assay [16] is PC-3 prostate.
In assay [17] the test system is SK-MEL-5 melanoma.
The test system of assay [18] is UACC-62 melanoma.
Assay [19] relates to LOX IMVI melanoma.
The subject of assay [20] is SK-MEL-28 melanoma.

The structures appear in SMILES notation. The panel holds about 83,000 compounds, 20% with a hit somewhere; the sample as a whole holds those more often.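 Single-dose data. Exposure time 48 hours. Values below 10 considered active.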 Values without a mark were called inactive. Activity calls are given as the source filed them.

Consider `c1cc(NCCc2ccncc2)nc(-n2cnc3ccccc32)c1`, for which the growth is 85.7% in assay [1]; 88.6% in [2]; 103% in [3]; 98.2% in [4]; 82.7% in assay [5]; 82.3% in assay [6]. The growth in assay [7] is 105%; in [8], 90.3%; in [9] it was 93.8%; in [10], 94%; in assay [11] it was 90.1%; in assay [12] it was 92.7%. Further, the growth in assay [13] is 112%; in assay [14] it was 99.9%; in [15], 82.2%; in assay [16], 83%; in [17], 93.7%; in assay [18], 91.2%. The values for the growth in assay [19] and in [20] were 79.4% and 109%, respectively.

For `COc1ccc(N2C(=O)C(Oc3ccccc3)C2c2ccc(C)cc2)cc1` (stereo not given), the growth is 113% in [1]; 95.1% in assay [2]; 93.4% in assay [3]; 101% in assay [4]; 126% in assay [5]; 102% in [6]. Further, the growth is 89.6% in assay [7]; 98.6% in assay [8]; 95.3% in [9]; 93.1% in [10]; 91.2% in assay [11]; 97.8% in assay [12]. In addition, the growth in [13] was 97.7%; in assay [14] it was 101%; in [15], 90.1%; in assay [16] it was 97.6%; in [17] it was 104%; in [18], 102%. Moreover, the growth in assay [19] is 98.1%; in [20], 99.5%.

On to `NCCCNc1nc2ccccc2c2c(=O)c3cc(C(F)(F)F)ccc3sc12`, for which the growth in [1] is -0.179% (active); in assay [2], -21.4% (active); in assay [3], 87.1%; in assay [4] it was -35.2% (active); in assay [5] it was 55.7%; in assay [6], 47.1%. Also, the growth in assay [7] was 71.7%; in assay [8], -20% (active); in assay [9], 96.1%; in assay [10] it was -26.9% (active); in assay [11], -55.7% (active); in assay [12] it was -23.4% (active). The growth in [13] is 60.1%; in assay [14], 30.4%; in [15], -55.7% (active); in assay [16] it was 37.3%; in assay [17] it was 45.8%; in assay [18] it was 95.1%. The growth in [19] was -97.7% (active); in [20] it was 81.2%.

Consider `COc1ccc(N)c(N)c1`, for which the growth was 111% in assay [1]; 97.8% in assay [2]; 91.7% in assay [3]; 105% in assay [4]; 105% in assay [5]; 117% in [6]. Besides, the growth was 99.1% in assay [7]; 97.4% in assay [8]; 114% in assay [9]; 101% in assay [10]; 101% in assay [11]; 104% in [12]. Further, the growth in [13] was 85.7%; in assay [14], 96.7%; in assay [15] it was 107%; in assay [16], 99.4%; in assay [17], 105%; in [18] it was 93.6%. Moreover, the results for the growth in [19] and in assay [20] were 99.3% and 111%, respectively.

Consider `COc1ccc(C2=Nn3c(nnc3-c3cc(Cl)cc(Cl)c3Cl)SC2)cc1`, for which the growth is 6.93% (active) in [1]; 2.96% (active) in [2]; 37.2% in [3]; 10.3% in assay [4]; 14.4% in [5]; 22.6% in assay [6]. For the same molecule, the growth was 0.025% (active) in [7]; -8.32% (active) in assay [8]; 37% in assay [9]; -45.3% (active) in [10]; 12.1% in assay [11]; -28.8% (active) in [12]. Besides, the growth is 22.7% in assay [13]; 14.3% in [14]; 18.5% in [15]; 18.1% in assay [16]; -13.5% (active) in assay [17]; 41.1% in [18]. Moreover, the growth in [19] was 23.7%; in assay [20], 47.7%.

`COc1nc2ccccc2cc1-c1nc2c(cnn2-c2ccccc2)c(=O)[nH]1`: the growth is 61% in assay [1]; 16.7% in assay [2]; 75.6% in [3]; 58.3% in assay [4]; 67.1% in [5]; 53.6% in assay [6]. The growth in [7] is 43.8%; in assay [8], 28.9%; in [9] it was 55.5%; in assay [10] it was 23.9%; in assay [11], 24.8%; in assay [12], 9.45% (active). Moreover, the growth in [13] is 28.2%; in assay [14] it was 42.1%; in [15] it was 37.8%; in assay [16] it was 41.2%; in [17] it was 41.7%; in [18], 36.3%. Besides, the growth in assay [19] was 35%; in [20], 56.7%.

Take `[O-][n+]1c2ccccc2[n+]([O-])c2c3ccccc3[nH]c21`: the growth is 72.6% in assay [1]; 87.7% in assay [2]; 110% in [3]; 75.9% in [4]; 99.6% in [5]; 109% in assay [6]. Further, the growth was 69.7% in [7]; 91.4% in assay [8]; -31.3% (active) in assay [9]; 98.5% in assay [10]; 78.7% in [11]; 77.3% in assay [12]. The growth was 82.6% in assay [13]; 85% in assay [14]; 53.2% in assay [15]; 66.4% in assay [16]; 73.5% in assay [17]; 20.7% in [18]. Further, the growth in assay [19] was 98.3%; in assay [20] it was 117%.

As to `Cc1nc(S(=O)(=O)c2ccccc2)c(S(=O)(=O)Cc2ccc([N+](=O)[O-])cc2)o1`, the growth in assay [1] is 91.3%; in assay [2] it was 80.1%; in assay [3] it was 95.2%; in assay [4], 98.1%; in assay [5], 93.2%; in [6], 89.2%. For the same molecule, the growth in assay [7] is 114%; in [8] it was 104%; in assay [9] it was 85.4%; in [10], 86.3%; in [11], 82.5%; in assay [12] it was 91.2%. For the same molecule, the growth in [13] was 72.9%; in assay [14], 92.5%; in assay [15] it was 98.8%; in [16], 87.9%; in assay [17], 95.9%; in [18], 79.8%. Further, the growth is 89.6% in assay [19] and 103% in assay [20].

For the molecule `CNC(=O)c1[nH]cc(-c2ccccc2)c1-c1cc(OC)c2c(c1OC)OCO2`, the growth in assay [1] is 106%; in [2] it was 98.7%; in assay [3], 105%; in assay [4] it was 96.2%; in [5], 94.1%; in assay [6], 93.6%. In addition, the growth in assay [7] was 106%; in [8], 102%; in assay [9] it was 101%; in [10], 98.3%; in assay [11], 104%; in assay [12] it was 91.5%. Moreover, the growth in assay [13] is 70.9%; in assay [14], 90.6%; in [15], 96%; in assay [16], 98.3%; in [17], 105%; in assay [18], 90.8%. In addition, the growth was 98.5% in assay [19] and 108% in assay [20].

On to `O=C(Nc1c2ccccc2nc2ccccc12)c1ccccc1CN1C(=O)c2ccccc2C1=O`, for which the growth in assay [1] is 27.3%; in assay [2], 22.8%; in [3] it was 31.2%; in assay [4], 34.3%; in assay [5], 43.9%; in [6], 34.3%. Besides, the growth in assay [7] is 31.7%; in [8] it was 21.6%; in assay [9], 38.5%; in assay [10], 21%; in assay [11] it was 19.2%; in assay [12], 11.2%. Also, the growth in assay [13] was 60.1%; in assay [14], 32.9%; in [15], 27.1%; in [16] it was 37.2%; in [17], 39.5%; in [18] it was 58.8%. Further, the growth in assay [19] was 22%; in assay [20], 56.7%.

For the molecule `CCN(CC)CCNC(=O)c1cn2ncnc(Oc3ccc(NC(=O)Nc4ccc(Cl)c(C(F)(F)F)c4)cc3)c2c1C`, the growth in assay [1] is -53.3% (active); in assay [2] it was -79.1% (active); in assay [3], -81.1% (active); in [4], -94.6% (active); in assay [5], -36.3% (active); in assay [6], -64.6% (active). Moreover, the growth was -87.4% (active) in assay [7]; -93.1% (active) in assay [8]; -83.2% (active) in assay [9]; -83.3% (active) in assay [10]; -65.2% (active) in assay [11]; -68.2% (active) in assay [12]. For the same molecule, the growth in [13] was -27% (active); in assay [14] it was -83.4% (active); in assay [15], -78% (active); in [16] it was -79.2% (active); in assay [17], -99% (active); in [18], -81.2% (active). The growth in assay [19] was -98.8% (active); in assay [20], -89.9% (active).

For `Cc1cccc2c3c(sc12)C(c1ccc(Cl)cc1)C(C#N)=C(/N=C/c1ccc(Cl)cc1)O3` (stereo not given), the growth in assay [1] is 20.1%; in [2], 8.84% (active); in assay [3] it was 56.6%; in [4] it was 28.5%; in [5], -15.3% (active); in [6], 44.6%. In addition, the growth in assay [7] is 1.19% (active); in assay [8] it was -13.7% (active); in assay [9] it was 65.1%; in assay [10], 4.4% (active); in assay [11] it was 8.99% (active); in assay [12], 6.06% (active). The growth in assay [13] was -3.88% (active); in assay [14], 23.7%; in assay [15], 24.4%; in assay [16] it was 11%; in assay [17], 26.4%; in [18], 13.1%. The growth in assay [19] was 20.9%; in assay [20], 58.1%.

Take `COc1ccc(C(=O)N=Nc2c(O)n(C)c3ccccc23)cc1`: the growth in [1] was 108%; in [2], 89.3%; in assay [3] it was 103%; in assay [4] it was 85.2%; in assay [5] it was 100%; in assay [6] it was 95.8%. In addition, the growth in assay [7] is 101%; in [8], 89.8%; in assay [9], 106%; in assay [10] it was 101%; in assay [11], 91.6%; in assay [12], 103%. Also, the growth in assay [13] is 91.6%; in [14] it was 87.3%; in assay [15], 98.5%; in [16] it was 90.9%; in assay [17], 89.1%; in [18] it was 90.6%. The growth in [19] was 81.8%; in assay [20] it was 107%.

As to `CCCCCCCCCCCCCCCCCCOc1ccc(CC(=O)OCC[N+](C)(C)C)cc1`, the growth in assay [1] is 99.9%; in assay [2], 47.7%; in assay [3], 113%; in [4], 110%; in assay [5] it was 90.1%; in assay [6], 104%. Also, the growth in assay [7] was 97.6%; in assay [8], 97.9%; in assay [9] it was 108%; in [10], 91.5%; in assay [11], 102%; in assay [12] it was 94.5%. For the same molecule, the growth is 113% in assay [13]; 90.7% in [14]; 92.2% in assay [15]; 96.9% in [16]; 103% in [17]; 97.4% in [18]. In addition, the figures for the growth in [19] and in [20] were 91.1% and 103%, respectively.

The values above are taken from PubChem BioAssay (NCI).
